According to PubChem BioAssay:
The source made the active and inactive calls.

Tests used:
[1] = binders of probe aFSTL3 on microarray, primary screen, stem cell growth factor project, biochemical, small-molecule microarray, fluorescence 635/667 (AID 1064); settings: higher = more signal;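 note: measures binding of the biotinylated anti-FSTL3 antibody to printed compounds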
[2] = binders from COS7 lysate, DM2A8 probe, primary screen, torsin A project, cell lysate, small-molecule microarray, fluorescence 635/667 (AID 1065); settings: higher = more signal, COS7 lysate expressing mutant human TOR1A
[3] = binders of probe aFGF2 on microarray, primary screen, stem cell growth factor project, biochemical, small-molecule microarray, fluorescence 635/667 (AID 1067); settings: higher = more signal;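 note: measures binding of biotinylated aFGF2 protein to printed compounds on slides; z-score merges feature fluorescence and signal-to-noise across triplicate slides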
[4] = binders of probe aFGF10 on microarray, primary screen, stem cell growth factor project, biochemical, small-molecule microarray, fluorescence 635/667 (AID 1071); settings: higher = more signal;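 note: score merges 667 nm spot intensity and signal to noise from triplicate slides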
[5] = target: Neurogenic locus notch homolog protein 2 (Homo sapiens) (UniProt Q04721); assay: Notch2 binders on small-molecule microarrays, primary screen, biochemical, small-molecule microarray, 635 nm fluorescence, stem cell growth factors (AID 1073); settings: Notch2 binding, higher = more signal
Chain of Neurogenic locus notch homolog protein 2 (Homo sapiens) (Q04721 whole entry, looked up, canonical isoform): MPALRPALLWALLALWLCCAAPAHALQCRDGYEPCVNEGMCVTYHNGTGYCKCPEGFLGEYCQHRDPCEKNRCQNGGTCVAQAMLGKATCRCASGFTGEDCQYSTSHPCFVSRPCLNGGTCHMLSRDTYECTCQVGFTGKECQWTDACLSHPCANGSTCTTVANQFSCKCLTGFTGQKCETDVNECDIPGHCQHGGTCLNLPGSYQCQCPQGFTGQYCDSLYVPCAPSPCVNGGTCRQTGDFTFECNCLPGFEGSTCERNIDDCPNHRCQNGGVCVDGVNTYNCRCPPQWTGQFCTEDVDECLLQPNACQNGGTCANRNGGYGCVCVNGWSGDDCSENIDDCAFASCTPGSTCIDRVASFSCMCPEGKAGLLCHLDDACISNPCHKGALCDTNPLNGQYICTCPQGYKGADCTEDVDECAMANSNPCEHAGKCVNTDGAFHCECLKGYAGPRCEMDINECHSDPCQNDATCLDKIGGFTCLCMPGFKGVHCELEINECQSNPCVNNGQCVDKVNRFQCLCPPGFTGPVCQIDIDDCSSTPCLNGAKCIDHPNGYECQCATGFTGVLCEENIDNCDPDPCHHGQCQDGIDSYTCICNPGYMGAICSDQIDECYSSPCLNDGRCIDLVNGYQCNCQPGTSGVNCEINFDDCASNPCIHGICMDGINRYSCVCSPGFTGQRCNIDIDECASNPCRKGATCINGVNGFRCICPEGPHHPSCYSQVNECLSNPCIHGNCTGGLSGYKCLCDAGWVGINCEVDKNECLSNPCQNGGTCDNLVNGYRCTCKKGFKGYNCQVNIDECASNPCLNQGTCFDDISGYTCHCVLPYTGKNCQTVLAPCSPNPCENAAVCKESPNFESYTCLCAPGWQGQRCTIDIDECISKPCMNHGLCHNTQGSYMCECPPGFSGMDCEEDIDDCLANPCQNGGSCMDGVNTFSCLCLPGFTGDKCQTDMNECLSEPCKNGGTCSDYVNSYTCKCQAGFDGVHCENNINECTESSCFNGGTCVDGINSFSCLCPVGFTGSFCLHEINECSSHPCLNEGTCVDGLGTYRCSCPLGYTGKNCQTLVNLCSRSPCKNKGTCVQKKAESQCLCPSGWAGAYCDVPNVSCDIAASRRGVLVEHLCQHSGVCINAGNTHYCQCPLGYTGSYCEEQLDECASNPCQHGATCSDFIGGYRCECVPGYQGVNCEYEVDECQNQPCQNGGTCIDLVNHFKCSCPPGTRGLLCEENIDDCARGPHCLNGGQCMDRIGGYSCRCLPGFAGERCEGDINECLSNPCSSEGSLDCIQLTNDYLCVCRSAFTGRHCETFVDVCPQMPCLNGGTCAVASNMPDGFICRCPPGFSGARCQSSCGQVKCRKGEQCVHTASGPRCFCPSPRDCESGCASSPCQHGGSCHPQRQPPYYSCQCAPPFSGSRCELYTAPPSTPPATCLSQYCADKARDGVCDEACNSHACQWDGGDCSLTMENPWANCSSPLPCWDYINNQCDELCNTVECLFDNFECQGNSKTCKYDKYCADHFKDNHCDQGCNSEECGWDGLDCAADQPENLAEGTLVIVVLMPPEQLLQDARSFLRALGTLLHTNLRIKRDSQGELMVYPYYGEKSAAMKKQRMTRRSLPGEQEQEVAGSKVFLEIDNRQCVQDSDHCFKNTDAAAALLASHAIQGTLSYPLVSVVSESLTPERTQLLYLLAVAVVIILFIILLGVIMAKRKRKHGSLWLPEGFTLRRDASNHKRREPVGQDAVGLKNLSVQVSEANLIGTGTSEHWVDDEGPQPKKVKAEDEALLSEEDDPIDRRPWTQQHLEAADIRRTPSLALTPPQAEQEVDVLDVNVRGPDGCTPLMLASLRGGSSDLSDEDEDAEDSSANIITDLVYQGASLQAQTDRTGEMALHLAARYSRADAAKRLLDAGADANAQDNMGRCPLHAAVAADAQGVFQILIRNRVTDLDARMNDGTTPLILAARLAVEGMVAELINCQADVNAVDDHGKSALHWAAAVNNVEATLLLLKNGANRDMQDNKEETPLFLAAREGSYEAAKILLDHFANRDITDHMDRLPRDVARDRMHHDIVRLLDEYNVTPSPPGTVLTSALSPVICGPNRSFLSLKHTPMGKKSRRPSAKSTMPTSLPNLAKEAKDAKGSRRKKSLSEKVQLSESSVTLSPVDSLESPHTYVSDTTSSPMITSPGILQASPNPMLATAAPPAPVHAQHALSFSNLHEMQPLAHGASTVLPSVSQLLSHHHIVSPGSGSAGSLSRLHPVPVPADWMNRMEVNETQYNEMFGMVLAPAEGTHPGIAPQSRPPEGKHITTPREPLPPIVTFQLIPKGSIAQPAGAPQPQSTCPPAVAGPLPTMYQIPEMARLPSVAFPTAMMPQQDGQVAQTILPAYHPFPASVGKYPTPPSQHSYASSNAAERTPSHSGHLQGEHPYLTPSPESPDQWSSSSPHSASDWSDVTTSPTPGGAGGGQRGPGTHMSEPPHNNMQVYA

[6] = target: Pro-neuregulin-1, membrane-bound isoform (Homo sapiens) (UniProt Q02297); assay: NRG1 binders on small-molecule microarrays, primary screen, psychiatric disease protein project, biochemical, small-molecule microarray, fluorescence 635/667 (AID 1075); settings: NRG1 binding, 635 nm fluorescence, higher = more signal;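 note: score combines 667 nm spot fluorescence with signal to noise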
Chain of Pro-neuregulin-1, membrane-bound isoform (Homo sapiens) (Q02297 whole entry, looked up, the tested form may be a part, canonical isoform): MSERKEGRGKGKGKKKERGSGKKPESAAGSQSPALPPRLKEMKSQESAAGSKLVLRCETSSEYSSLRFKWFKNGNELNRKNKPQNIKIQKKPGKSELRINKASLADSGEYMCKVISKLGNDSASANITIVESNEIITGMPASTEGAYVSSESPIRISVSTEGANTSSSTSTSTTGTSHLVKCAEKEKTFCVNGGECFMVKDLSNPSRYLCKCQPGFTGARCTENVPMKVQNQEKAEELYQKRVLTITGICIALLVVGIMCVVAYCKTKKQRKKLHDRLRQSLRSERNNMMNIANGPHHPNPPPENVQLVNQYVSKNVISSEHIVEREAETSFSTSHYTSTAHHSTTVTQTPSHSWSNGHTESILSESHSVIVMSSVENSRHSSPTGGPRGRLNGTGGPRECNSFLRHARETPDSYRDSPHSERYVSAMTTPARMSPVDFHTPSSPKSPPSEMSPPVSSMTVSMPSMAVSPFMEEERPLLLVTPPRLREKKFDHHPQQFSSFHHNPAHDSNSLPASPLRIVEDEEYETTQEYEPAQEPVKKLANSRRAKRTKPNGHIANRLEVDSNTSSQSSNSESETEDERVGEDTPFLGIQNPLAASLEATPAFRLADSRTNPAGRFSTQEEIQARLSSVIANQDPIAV

[7] = system: Neuregulin-1 EGF-like domain; assay: binders of neuregulin-1 EGF-like domain, primary screen, biochemical, small-molecule microarray, 635 nm fluorescence (AID 1081); settings: small-molecule microarray binding, higher = more signal;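 note: binding of the protein to compounds printed on small-molecule microarray slides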
[8] = FRG1 promoter luciferase signal modulators, primary screen, FRG1 inhibition for FSHD, cell-based, C2C12 myotubes, firefly/Renilla luciferase, luminescence (AID 1084); settings: higher = more signal, called active from +8 up or from −8 down
[9] = binders of probe aFST on microarray, primary screen, stem cell growth factor project, biochemical, small-molecule microarray, fluorescence 635/667 (AID 1086); settings: higher = more signal;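 note: score merges 667 nm fluorescence with signal-to-noise of each printed compound spot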
[10] = binders of probe aHhip on microarray, primary screen, stem cell growth factor project, biochemical, small-molecule microarray, fluorescence 635/667 (AID 1087); settings: higher = more signal;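 note: score merges spot fluorescence at 667nm with spot signal to noise ratio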

COC(=O)[C@@]1(CCS(=O)(=O)c2ccccc2)N=C(c2ccc(OCCCO)cc2)O[C@H]1c1ccccc1CN=[N+]=[N-]
composite z-score [1]: 0.959 | composite z-score [2]: 0.38 | composite z-score [3]: -0.0533 | composite z-score [4]: -0.303 | composite z-score [5]: 0.914 | composite z-score [6]: 0.975 | composite z-score [7]: 1.23 | z-score [8]: -3.26 (inactive) | composite z-score [9]: 0.883 | composite z-score [10]: -0.0634

Cc1ccc([C@@H]2C[C@@H](Sc3ccccc3)[C@H](C(=O)O)CN2S(=O)(=O)c2ccc(C)cc2)cc1
composite z-score [1]: -0.0057 | composite z-score [2]: 0.414 | composite z-score [3]: 0.0512 | composite z-score [4]: 0.983 | composite z-score [5]: 1.59 | composite z-score [6]: 1.57 | composite z-score [7]: 1.35 | z-score [8]: -3.65 (inactive) | composite z-score [9]: 0.936 | composite z-score [10]: 0.0373

CCOC(=O)C[C@H]1[C@H](OC(=O)c2cc3ccccc3oc2=O)[C@@H](NC(=O)c2ccccc2)c2cc(OCCCO)ccc2N1C(=O)c1ccc2ccccc2n1
composite z-score [1]: -0.408 | composite z-score [2]: -0.373 | composite z-score [3]: -0.0878 | composite z-score [4]: 0.8 | composite z-score [5]: 0.889 | composite z-score [6]: 0.0325 | composite z-score [7]: 1.18 | z-score [8]: -0.757 (inactive) | composite z-score [9]: 0.312 | composite z-score [10]: -0.0346

COc1cccc(-c2cccc(=O)o2)c1
composite z-score [1]: 0.782 | composite z-score [2]: -0.387 | composite z-score [3]: 0.338 | composite z-score [4]: 0.143 | composite z-score [5]: 0.0405 | composite z-score [6]: 0.851 | composite z-score [7]: 0.322 | z-score [8]: 5.22 (inactive) | composite z-score [9]: 0.807 | composite z-score [10]: -0.236

COCCOC(=O)N1C(=O)[C@@]2(c3cc(C#CCC(C(=O)OC)C(=O)OC)ccc31)[C@H](c1ccccc1OCCO)N1[C@H](c3ccccc3)[C@H](c3ccccc3)OC(=O)[C@H]1[C@@H]2C(=O)NC[C@H](O)c1ccccc1
composite z-score [1]: -0.0494 | composite z-score [2]: 0.114 | composite z-score [3]: -0.117 | composite z-score [4]: 0.791 | composite z-score [5]: 0.961 | composite z-score [6]: 1.27 | composite z-score [7]: 1.15 | z-score [8]: -0.923 (inactive) | composite z-score [9]: 0.357 | composite z-score [10]: 0.152

C=CCNC(=O)[C@H]1[C@@H]2C(=O)O[C@@H](c3ccccc3)[C@@H](c3ccccc3)N2[C@@H](c2ccccc2OCCO)[C@]12C(=O)Nc1ccc(C#CCCO)cc12
composite z-score [1]: 0.103 | composite z-score [2]: -0.773 | composite z-score [3]: 0.882 | composite z-score [4]: -0.0077 | composite z-score [5]: 0.119 | composite z-score [6]: 0.82 | composite z-score [7]: 0.537 | z-score [8]: -5.02 (inactive) | composite z-score [9]: -0.155 | composite z-score [10]: 0.142

C=CCOC(=O)[C@@H]1[C@H]2C(=O)O[C@H](c3ccccc3)[C@H](c3ccccc3)N2[C@H](c2ccc(OCCOC(=O)[C@@H]3C[C@@H]4C(=O)NCC(=O)N4[C@@H]3c3ccc(O)cc3)cc2)[C@@]12C(=O)Nc1ccc(I)cc12
composite z-score [1]: -0.415 | composite z-score [2]: 0.778 | composite z-score [3]: 0.0428 | composite z-score [4]: 0.371 | composite z-score [5]: 0.364 | composite z-score [6]: 1.04 | composite z-score [7]: 1.26 | z-score [8]: 1.12 (inactive) | composite z-score [9]: 0.0347 | composite z-score [10]: -0.0391

C=C[C@H](CO)NS(=O)(=O)c1ccc(Br)cc1
composite z-score [1]: -0.42 | composite z-score [2]: 0.213 | composite z-score [3]: -0.116 | composite z-score [4]: 0.243 | composite z-score [5]: 0.315 | composite z-score [6]: 0.456 | composite z-score [7]: 0.827 | z-score [8]: 0.297 (inactive) | composite z-score [9]: 0.447 | composite z-score [10]: 0.257

O=C1O[C@H](c2ccccc2)[C@H](c2ccccc2)N2[C@H]1[C@@H](C(=O)N1CCCCCCC1)[C@]1(C(=O)Nc3ccc(C#CC4=CCCCC4)cc31)[C@H]2c1ccc(OCCO)cc1
composite z-score [1]: 3.55 | composite z-score [2]: 2.01 | composite z-score [3]: 0.917 | composite z-score [4]: 0.965 | composite z-score [5]: 1.6 | composite z-score [6]: 2.38 | composite z-score [7]: 1.3 | z-score [8]: 0.677 (inactive) | composite z-score [9]: 3.36 | composite z-score [10]: 3.42

COCCOC(=O)N1C(=O)[C@@]2(c3cc(C#CCCO)ccc31)[C@H](C(=O)N1CCCCCCC1)[C@H]1C(=O)O[C@H](c3ccccc3)[C@H](c3ccccc3)N1[C@@H]2c1ccc(OCCO)cc1
composite z-score [1]: 3.17 | composite z-score [2]: 0.912 | composite z-score [3]: 0.68 | composite z-score [4]: 0.395 | composite z-score [5]: 1.25 | composite z-score [6]: 1.01 | composite z-score [7]: 1.18 | z-score [8]: -1.07 (inactive) | composite z-score [9]: 2.87 | composite z-score [10]: 0.0111

C[C@H]1NC(=O)[C@@]23C(=O)N[C@@H](Cc4ccccc4)C2[C@H](C)[C@@]2(C)O[C@H]2C3/C=C/C/C=C\CNC(=O)[C@@H]2CCCN2C1=O (stereo not given in full)
composite z-score [1]: -0.468 | composite z-score [2]: -0.454 | composite z-score [3]: 0.0653 | composite z-score [4]: 0.479 | composite z-score [5]: 0.521 | composite z-score [6]: 0.425 | composite z-score [7]: 0.909 | z-score [8]: 0.182 (inactive) | composite z-score [9]: 0.145 | composite z-score [10]: -0.132

COC(=O)C(CC#Cc1ccc2c(c1)[C@]1(C(=O)N2)[C@H](c2ccc(OCCO)cc2)N2[C@H](c3ccccc3)[C@H](c3ccccc3)OC(=O)[C@H]2[C@@H]1C(=O)N1CCc2cc(OC)c(OC)cc2C1)C(=O)OC
composite z-score [1]: 0.931 | composite z-score [2]: 0.802 | composite z-score [3]: 0.119 | composite z-score [4]: 1.05 | composite z-score [5]: 1.42 | composite z-score [6]: 1.07 | composite z-score [7]: 1.25 | z-score [8]: 2.24 (inactive) | composite z-score [9]: 1.6 | composite z-score [10]: 0.876

COCCOC(=O)N1C(=O)[C@@]2(c3ccccc31)[C@H](C(=O)N1CCc3cc(OC)c(OC)cc3C1)[C@H]1C(=O)O[C@H](c3ccccc3)[C@H](c3ccccc3)N1[C@@H]2c1ccc(OCCO)cc1
composite z-score [1]: 0.249 | composite z-score [2]: 0.977 | composite z-score [3]: -0.279 | composite z-score [4]: 0.509 | composite z-score [5]: 0.832 | composite z-score [6]: 0.0602 | composite z-score [7]: 1.21 | z-score [8]: -1.98 (inactive) | composite z-score [9]: 0.412 | composite z-score [10]: -0.0085

COC(=O)[C@@]1(Cc2ccc(F)cc2)[C@H]2c3cc(C(=O)N(C)C)n(Cc4ccccc4)c3C[C@H]2CN1C(=O)c1ccccc1
composite z-score [1]: -0.0364 | composite z-score [2]: -0.267 | composite z-score [3]: 0.0103 | composite z-score [4]: 0.314 | composite z-score [5]: 1.58 | composite z-score [6]: 1.32 | composite z-score [7]: 0.337 | z-score [8]: 0.403 (inactive) | composite z-score [9]: 1.35 | composite z-score [10]: 2.22
